Unmarked numbers belong to inactive results. Results filed as inconclusive are left out. A call without a number means that no potency is given here. Calls of active or inactive are those of the source. The call rests on the fitted dose curve; in most records, active means well fitted curve in the direction sought with a large enough effect; inconclusive means small, poorly fitted or top-dose-only effect, or another doubt; inactive means no such curve, though single readings can be large; an effect the other way counts as inactive or inconclusive.
What was measured:
[1] = biological target: Phospholipid hydroperoxide glutathione peroxidase GPX4 (Homo sapiens) (UniProt P36969); experiment: Primary qHTS Assay for Inhibitors of Recombinant Selenoprotein Glutathione Peroxidase 4 (GPX4) (AID 1845192); further: nearly all actives have a fitted effect of over 65% in size; further: potency means the concentration at half of the fitted maximal effect
In short: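 qHTS, GR-coupled: GPX4 200 nM + cpd 30 min RT → GSH 1 mM, NADPH 0.5 mM, GR 100 nM → CHP 0.5 mM start; fluor 340/450 at t0 and t15 min; no-enzyme wells as control.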

[2] = biological target: Luciferin 4-monooxygenase (Photinus pyralis) (UniProt P08659); experiment: Primary firefly luciferase (FLuc) qHTS assay for identification of artifact compounds. (AID 1845220); further: nearly all actives have a fitted effect of over 60% in size
In short: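 In this counter-screen for luciferase artifacts, test compounds met substrate (10 uM each luciferin and ATP) before 10 nM enzyme started the reaction. Light output was measured 5 min later.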

[3] = Primary fluorescence-based thiol-reactive (MSTI) qHTS assay for identification of artifact compounds. (AID 1845221); further: nearly all actives have a fitted effect of over 65% in size; further: potency means the concentration at half of the fitted maximal effect
In short: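 In PBS pH 7.4 with 2% DMSO, each compound met 4 uM MSTI for one hour at ambient temperature, shielded from light, before fluorescence detection.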

[4] = tested on: Nanoluciferase (engineered Oplophorus gracilirostris luciferase); experiment: Primary Nanoluciferase (NLuc) qHTS assay for identification of artifact compounds. (AID 1845222);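 further: NLuc secreted into diluted conditioned medium of S16 cells; series mostly up to about 54 µM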
In short: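 Using secreted nanoluciferase in S16 culture medium (0.22 um filtered, 1:55 dilution), compounds were preincubated 15 min at RT. Signal was generated with Nano-Glo reagent (1:100) over 5 min.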

[5] = biological target: Glutathione peroxidase 1 (Homo sapiens) (UniProt P07203); experiment: Primary qHTS Assay for Inhibitors of Recombinant Selenoprotein Glutathione Peroxidase 1 (GPX1) (AID 1845191); further: nearly all actives have a fitted effect of over 65% in size
In short: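 GPX1 10 nM, GR 100 nM, GSH 1 mM, NADPH 0.5 mM, CHP 0.5 mM (final). 30-min cpd preincubation, RT. Ex340/Em450 read t=0, t=15 min.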

[6] = Primary redox qHTS assay for identification of artifact compounds. (AID 1845223)
In short: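 Redox-cycling detection via DTT (250 uM final) oxidation coupled to Amplex Red (25 uM)/HRP (250 mU/mL) in HBSS. 15 min preincubation plus 30 min after DTT, room temperature. Ex/Em 525/598 nm; 4-parameter Hill fit against DMSO and 10 uM DA3003.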

Glutathione peroxidase 1 (Homo sapiens), sequence (P07203 whole entry, looked up): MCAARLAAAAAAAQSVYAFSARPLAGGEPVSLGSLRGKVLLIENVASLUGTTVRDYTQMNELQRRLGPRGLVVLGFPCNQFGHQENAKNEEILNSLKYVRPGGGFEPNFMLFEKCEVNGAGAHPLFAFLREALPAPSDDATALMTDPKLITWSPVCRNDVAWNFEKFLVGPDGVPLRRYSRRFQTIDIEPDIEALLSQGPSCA
Phospholipid hydroperoxide glutathione peroxidase GPX4 (Homo sapiens), sequence (P36969 whole entry, looked up): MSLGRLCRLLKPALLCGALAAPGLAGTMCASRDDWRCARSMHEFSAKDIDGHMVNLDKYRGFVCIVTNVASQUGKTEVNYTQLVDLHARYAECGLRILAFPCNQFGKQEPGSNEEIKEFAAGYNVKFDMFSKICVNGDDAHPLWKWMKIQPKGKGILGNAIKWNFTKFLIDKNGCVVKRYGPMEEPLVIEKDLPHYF

Compound | Potency [1] | Potency [2] | Potency [3] | Potency [4] | Potency [5] | Potency [6]
Cc1cc2c(F)c(Oc3ncnn4cc(OCC(C)OC(=O)C(C)N)c(C)c34)ccc2[nH]1 (stereo unspecified) | inactive | inactive | inactive | inactive | – | –
NC(=O)c1cnc(N[C@@H]2CCCC[C@H]2N)nc1Nc1cccc(-n2nccn2)c1 | inactive | inactive | inactive | inactive | – | –
NCC1CCN(c2nccc(-c3ccc4ccccc4c3)n2)CC1 | – | – | inactive | inactive | inactive | inactive
NCCCC[C@H](NC(=O)[C@@H]1CCCN1C(=O)[C@@H]1CSSC[C@H](N)C(=O)N[C@@H](Cc2ccc(O)cc2)C(=O)N[C@@H](Cc2ccccc2)C(=O)N[C@@H](CCC(N)=O)C(=O)N[C@@H](CC(N)=O)C(=O)N1)C(=O)NCC(N)=O | 17.8 µM (active) | – | – | – | – | –
C=C1/C(=C/C=C2\CCC[C@@]3(C)C2CCC3[C@H](C)/C=C/[C@@H](O)C2CC2)C[C@@H](O)C[C@@H]1O (stereo partly specified) | inactive | inactive | inactive | inactive | – | –
COC1C(OC(=O)/C=C/C=C/C=C/C=C/C(=O)O)CCC2(CO2)C1C1(C)OC1CC=C(C)C (stereo unspecified) | – | inactive | – | – | inactive | inactive
CCn1c2ccccc2c2cc(Nc3ccnc(NCCCN4CCOCC4)n3)ccc21 | – | inactive | – | inactive | inactive | inactive
C=CC(=O)Nc1ccc(CN2C(=O)N(c3cc(OC)cc(OC)c3)Cc3cnc(Nc4ccc(N5CCN(C)CC5)cc4)nc32)cc1 | – | inactive | – | inactive | inactive | inactive
COC(=O)c1ccc2c(c1)nc(NC(=O)c1ccccc1)n2CCCc1ccccc1 | – | inactive | – | inactive | inactive | inactive
N#Cc1ccc(Nc2nc(-c3ccc(O)cc3O)cs2)cc1C(F)(F)F | inactive | inactive | 2.99 µM (active) | inactive | – | –
Cn1ncnc1[C@@H]1c2n[nH]c(=O)c3cc(F)cc(c23)N[C@H]1c1ccc(F)cc1 | – | inactive | inactive | – | inactive | inactive
CC1(C)S[C@@H]2[C@H](NC(=O)C(C(=O)Oc3ccc4c(c3)CCC4)c3ccccc3)C(=O)N2[C@H]1C(=O)O (stereo partly specified) | 8.91 µM (active) | – | – | – | – | –
COc1ccc(-c2c(C)nn3c(NCCN4CCOCC4)cc(C)nc23)cc1OC | – | inactive | – | inactive | inactive | –
CS(=O)(=O)c1ccc(Oc2cc(F)cc(C#N)c2)c2c1[C@H](O)C(F)(F)C2 | inactive | – | – | – | – | –
CCC1C(=O)N(C)c2cnc(Nc3ccc(C(=O)NC4CCN(C)CC4)cc3OC)nc2N1C1CCCC1 (stereo unspecified) | inactive | inactive | inactive | inactive | – | –
COc1ccc(C(=O)O[C@H]2C=COC=C3C=C4C(=O)N(C)C(=S)C(=O)N4[C@@H]32)cc1Oc1cc(C=O)ccc1O | 3.13 µM (active) | inactive | inactive | inactive | – | inactive
CC(C)(F)CC(NC(c1ccc(-c2ccc(S(C)(=O)=O)cc2)cc1)C(F)(F)F)C(=O)NC1(C#N)CC1 (stereo unspecified) | inactive | inactive | inactive | inactive | – | inactive
C/C=C/C=C/C(=O)O[C@@H]1C=C2COC(=O)[C@]2(O)[C@@]2(C)CCCC(C)(C)[C@H]12 | inactive | inactive | inactive | inactive | – | inactive
CCCCCCOC(=O)/N=C(\N)c1ccc(NCc2nc3cc(C(=O)N(CCC(=O)OCC)c4ccccn4)ccc3n2C)cc1 | inactive | inactive | inactive | inactive | – | inactive
Cc1nc(NC(=O)N2CCCC2C(N)=O)sc1-c1ccnc(C(C)(C)C(F)(F)F)c1 (stereo unspecified) | inactive | inactive | inactive | inactive | – | inactive
CC(NC(=O)Cc1cc(F)cc(F)c1)C(=O)NC1C(=O)N(C)c2ccccc2-c2ccccc21 (stereo unspecified) | inactive | inactive | inactive | inactive | – | inactive
O=c1cc(OCc2ccc(F)cc2)ccn1-c1ccc(OCCN2CCCC2)cc1 | inactive | inactive | inactive | inactive | – | inactive
O=c1cc(NCCCN[C@@H]2CCOc3c(Br)cc(Br)cc32)[nH]c2ccsc12 | inactive | inactive | inactive | inactive | – | inactive
CC#CCn1c(N2CCCC(N)C2)nc2c1c(=O)n(Cc1nc(C)c3ccccc3n1)c(=O)n2C (stereo unspecified) | inactive | inactive | inactive | inactive | – | –
Cn1ncc(Cl)c1-c1cc(C(=O)N[C@H](CN)Cc2ccc(F)c(F)c2)oc1Cl | inactive | inactive | inactive | inactive | – | –
COc1cc2c(cc1-c1c(C)noc1C)ncc1[nH]c(=O)n(C(C)c3ccccn3)c12 (stereo unspecified) | inactive | inactive | inactive | – | – | inactive
O=C(Nc1ccccc1Br)NC1CCN(c2ccc(C(F)(F)F)cn2)C1 (stereo unspecified) | inactive | inactive | inactive | inactive | – | inactive
CC1(NC(=O)c2ccc(C#Cc3cccc(F)c3)cn2)COC1 | inactive | inactive | inactive | inactive | – | inactive
C=CC(C)(O)CC[C@@H]1[C@@]2(C)CCCC(C)(C)C2CC[C@@]1(C)O (stereo partly specified) | inactive | inactive | inactive | inactive | – | inactive

From PubChem BioAssay (NCATS)
